Source: ChEMBL document CHEMBL3988442, “University of Dundee, Small-Polar-MMV Screening Library” (2021)
For some assays here: Measured potencies and affinities stand elsewhere.

Columns and labels:
Design in all cases: scale not given: direction of the effect not stated beside the values
[1] = biological target: Protein translocase subunit SecA (Escherichia coli (strain K12)) (UniProt P10408); assay: Assay to Identify E. coli SecA ATPase Inhibitors; format: functional; settings: 30 µM
[2] = biological target: T1, Ubiquitin-activating enzyme e1, putative (Leishmania donovani (strain BPK282A1)) (UniProt E9BSI1); assay: Leishmania donovani Ubiquitin Activating Enzyme (LdE1); format: functional; settings: 30 µM
T1 sequence (whole entry): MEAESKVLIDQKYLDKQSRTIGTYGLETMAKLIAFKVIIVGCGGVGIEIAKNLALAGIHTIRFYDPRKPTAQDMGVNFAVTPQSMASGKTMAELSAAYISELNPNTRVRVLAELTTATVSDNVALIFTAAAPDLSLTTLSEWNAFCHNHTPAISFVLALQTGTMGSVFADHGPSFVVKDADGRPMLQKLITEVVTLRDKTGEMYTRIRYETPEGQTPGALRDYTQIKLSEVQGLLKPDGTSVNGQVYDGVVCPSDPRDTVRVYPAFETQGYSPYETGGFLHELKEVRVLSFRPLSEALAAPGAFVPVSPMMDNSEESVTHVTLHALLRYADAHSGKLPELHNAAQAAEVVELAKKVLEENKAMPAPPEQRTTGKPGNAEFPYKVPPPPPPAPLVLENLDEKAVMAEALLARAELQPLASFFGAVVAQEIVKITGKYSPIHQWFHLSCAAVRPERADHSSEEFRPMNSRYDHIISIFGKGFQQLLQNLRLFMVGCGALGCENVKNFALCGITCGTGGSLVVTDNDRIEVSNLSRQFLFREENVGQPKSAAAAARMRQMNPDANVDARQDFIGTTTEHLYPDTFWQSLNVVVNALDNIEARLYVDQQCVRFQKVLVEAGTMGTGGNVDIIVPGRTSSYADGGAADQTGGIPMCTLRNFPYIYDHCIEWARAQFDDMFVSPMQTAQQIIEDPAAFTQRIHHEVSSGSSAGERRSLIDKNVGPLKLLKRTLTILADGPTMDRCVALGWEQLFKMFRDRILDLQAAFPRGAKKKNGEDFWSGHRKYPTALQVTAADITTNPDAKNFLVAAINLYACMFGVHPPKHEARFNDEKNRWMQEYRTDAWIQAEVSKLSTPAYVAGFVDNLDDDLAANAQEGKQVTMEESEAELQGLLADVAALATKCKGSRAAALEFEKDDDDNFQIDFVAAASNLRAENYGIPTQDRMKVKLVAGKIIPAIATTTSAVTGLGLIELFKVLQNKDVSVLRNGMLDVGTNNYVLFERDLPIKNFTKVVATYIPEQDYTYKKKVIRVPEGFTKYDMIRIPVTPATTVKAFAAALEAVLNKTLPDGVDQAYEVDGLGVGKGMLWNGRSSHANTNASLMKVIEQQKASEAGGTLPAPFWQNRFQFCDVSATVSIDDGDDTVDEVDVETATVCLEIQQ

[3] = biological target: AMP-activated protein kinase, AMPK (Homo sapiens) (UniProt P54646+O43741+P54619+Q9UGJ0+Q9Y478+Q13131+Q9UGI9); assay: AMP-dependent Kinase enzyme assay. An in vitro enzyme assay that detects ADP turnover that is directly proportional to AMPK activity. This uses naive AMPK that is activated during the assay with MK-8722; format: functional; settings: 30 µM
[4] = biological target: Sialic acid-binding Ig-like lectin 9 (Homo sapiens) (UniProt Q9Y336); assay: Hs-Siglec9 ALPHAscreen SOP 20170721; settings: 10 µM
[5] = system: Trypanosoma cruzi; assay: Trypanosoma cruzi phosphomannomutase and mannose-1-phosphate guanylyltransferase assay; format: functional; settings: 10 µM
[6] = biological target: T2, Arginase-2, mitochondrial (Homo sapiens) (UniProt P78540); assay: in vitro enzyme assay to detect the production of urea directly proportional to the activity of Arginase II; format: functional; settings: 33.3 µM; further: in the data most compounds retested in dose-response had high values
T2 sequence (whole entry): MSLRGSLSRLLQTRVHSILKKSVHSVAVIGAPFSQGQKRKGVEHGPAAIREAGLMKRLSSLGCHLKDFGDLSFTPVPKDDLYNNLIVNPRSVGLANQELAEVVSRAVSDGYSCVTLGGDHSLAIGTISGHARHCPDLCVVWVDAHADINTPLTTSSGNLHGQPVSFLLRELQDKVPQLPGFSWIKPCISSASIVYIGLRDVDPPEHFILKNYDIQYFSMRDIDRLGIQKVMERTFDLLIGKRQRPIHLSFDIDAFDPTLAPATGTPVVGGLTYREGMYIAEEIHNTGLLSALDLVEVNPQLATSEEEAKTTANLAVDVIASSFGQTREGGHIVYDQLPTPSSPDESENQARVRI

[7] = biological target: T3, Proteasome subunit beta (Trypanosoma cruzi) (UniProt O96673); assay: Trypanosoma cruzi proteasome chymotrypsin-like activity (TcProtChymo) assay.; further: in the data most compounds retested in dose-response had high values; format: functional; settings: 9.37 µM
T3 sequence (whole entry): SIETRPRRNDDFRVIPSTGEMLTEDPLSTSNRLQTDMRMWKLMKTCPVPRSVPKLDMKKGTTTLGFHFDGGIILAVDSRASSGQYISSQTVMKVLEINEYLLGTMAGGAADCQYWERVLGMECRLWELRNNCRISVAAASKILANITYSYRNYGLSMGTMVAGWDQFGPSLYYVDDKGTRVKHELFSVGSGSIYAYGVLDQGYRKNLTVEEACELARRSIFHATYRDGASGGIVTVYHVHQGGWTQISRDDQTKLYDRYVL

[8] = organism: Homo sapiens; assay: To identify inhibition of the IFN signalling (Jak-Stat) pathway via expression of an eGFP reporter gene under the control of an IFN-stimulated response element (ISRE) containing MxA promoter.; format: functional; settings: 30 µM
[9] = biological target: T4, Tyrosyl-tRNA synthetase, putative (Trypanosoma cruzi (strain CL Brener)) (UniProt Q4DSP6); assay: Trypanosoma cruzi tyrosyl tRNA synthetase (TcYRS) _High Tyrosine SOP; format: functional; settings: 30 µM; further: in the data most compounds retested in dose-response had high values
T4 sequence (whole entry): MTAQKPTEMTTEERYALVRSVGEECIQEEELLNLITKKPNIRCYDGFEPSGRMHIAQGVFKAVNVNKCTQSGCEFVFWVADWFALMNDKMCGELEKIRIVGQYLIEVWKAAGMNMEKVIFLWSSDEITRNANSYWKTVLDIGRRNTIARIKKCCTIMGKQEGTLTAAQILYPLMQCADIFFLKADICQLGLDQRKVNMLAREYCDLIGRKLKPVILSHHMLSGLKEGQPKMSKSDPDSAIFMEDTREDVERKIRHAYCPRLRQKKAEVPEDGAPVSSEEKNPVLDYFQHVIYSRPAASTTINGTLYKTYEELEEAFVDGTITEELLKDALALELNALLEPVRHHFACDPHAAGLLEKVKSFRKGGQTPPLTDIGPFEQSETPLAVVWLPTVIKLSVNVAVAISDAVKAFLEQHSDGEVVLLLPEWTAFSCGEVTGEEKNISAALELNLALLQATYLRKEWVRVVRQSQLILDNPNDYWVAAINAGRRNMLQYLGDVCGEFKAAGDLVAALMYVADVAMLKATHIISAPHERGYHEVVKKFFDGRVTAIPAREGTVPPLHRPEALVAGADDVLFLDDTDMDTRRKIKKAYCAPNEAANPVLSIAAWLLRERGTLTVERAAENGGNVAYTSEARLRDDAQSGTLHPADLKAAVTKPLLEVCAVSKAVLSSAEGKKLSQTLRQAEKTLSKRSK

[10] = biological target: T4, Tyrosyl-tRNA synthetase, putative (Trypanosoma cruzi (strain CL Brener)); assay: Trypanosoma cruzi tyrosyl tRNA synthetase (TcYRS) SOP; format: functional; settings: 30 µM
[11] = biological target: Chromo domain-containing protein 1 (Saccharomyces cerevisiae (strain ATCC 204508 / S288c) (Baker's yeast)) (UniProt P32657); assay: ScCHD-1 Enzyme Inhibition Assay; format: functional; settings: 30 µM; further: in the data most compounds retested in dose-response had high values
Chromo domain-containing protein 1 (Saccharomyces cerevisiae (strain ATCC 204508 / S288c) (Baker's yeast)), sequence (P32657 whole entry, the tested form may be a part): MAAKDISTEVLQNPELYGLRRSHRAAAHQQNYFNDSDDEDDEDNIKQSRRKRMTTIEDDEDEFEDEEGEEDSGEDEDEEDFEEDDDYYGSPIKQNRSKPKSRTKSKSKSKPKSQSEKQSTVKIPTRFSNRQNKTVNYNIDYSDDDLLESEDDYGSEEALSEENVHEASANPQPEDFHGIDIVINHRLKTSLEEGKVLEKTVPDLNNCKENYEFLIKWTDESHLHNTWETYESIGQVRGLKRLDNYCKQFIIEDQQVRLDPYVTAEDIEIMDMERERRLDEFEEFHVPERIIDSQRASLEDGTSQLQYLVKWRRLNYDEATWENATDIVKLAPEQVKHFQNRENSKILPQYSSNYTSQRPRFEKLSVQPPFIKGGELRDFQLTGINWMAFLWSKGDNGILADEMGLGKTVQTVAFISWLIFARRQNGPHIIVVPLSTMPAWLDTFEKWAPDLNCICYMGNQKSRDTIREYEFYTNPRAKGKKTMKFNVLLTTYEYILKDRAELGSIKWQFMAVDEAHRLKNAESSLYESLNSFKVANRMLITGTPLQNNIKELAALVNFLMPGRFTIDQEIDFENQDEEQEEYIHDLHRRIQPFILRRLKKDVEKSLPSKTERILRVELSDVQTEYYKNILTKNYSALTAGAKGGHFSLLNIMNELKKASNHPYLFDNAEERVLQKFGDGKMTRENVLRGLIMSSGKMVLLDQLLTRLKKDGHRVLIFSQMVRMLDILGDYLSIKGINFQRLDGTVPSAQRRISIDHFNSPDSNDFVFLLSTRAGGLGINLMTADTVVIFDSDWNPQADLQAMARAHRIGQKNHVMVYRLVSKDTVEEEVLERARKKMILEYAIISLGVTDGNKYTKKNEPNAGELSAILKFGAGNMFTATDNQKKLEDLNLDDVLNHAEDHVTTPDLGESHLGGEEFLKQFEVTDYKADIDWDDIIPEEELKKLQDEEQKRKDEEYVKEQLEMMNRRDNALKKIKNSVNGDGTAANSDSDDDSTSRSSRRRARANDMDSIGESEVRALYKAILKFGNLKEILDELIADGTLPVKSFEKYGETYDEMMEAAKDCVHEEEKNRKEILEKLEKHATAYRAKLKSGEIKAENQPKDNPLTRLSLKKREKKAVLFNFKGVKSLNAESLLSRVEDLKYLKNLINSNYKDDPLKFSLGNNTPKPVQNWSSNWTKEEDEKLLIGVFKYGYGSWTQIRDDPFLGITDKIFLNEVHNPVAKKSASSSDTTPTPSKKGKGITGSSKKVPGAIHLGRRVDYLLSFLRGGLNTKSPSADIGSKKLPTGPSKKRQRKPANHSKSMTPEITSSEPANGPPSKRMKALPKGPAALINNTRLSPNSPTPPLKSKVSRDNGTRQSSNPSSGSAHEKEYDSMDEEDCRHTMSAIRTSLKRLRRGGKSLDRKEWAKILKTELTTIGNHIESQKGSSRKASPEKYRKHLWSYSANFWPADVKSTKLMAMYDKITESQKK

Sialic acid-binding Ig-like lectin 9 (Homo sapiens), sequence (Q9Y336 whole entry): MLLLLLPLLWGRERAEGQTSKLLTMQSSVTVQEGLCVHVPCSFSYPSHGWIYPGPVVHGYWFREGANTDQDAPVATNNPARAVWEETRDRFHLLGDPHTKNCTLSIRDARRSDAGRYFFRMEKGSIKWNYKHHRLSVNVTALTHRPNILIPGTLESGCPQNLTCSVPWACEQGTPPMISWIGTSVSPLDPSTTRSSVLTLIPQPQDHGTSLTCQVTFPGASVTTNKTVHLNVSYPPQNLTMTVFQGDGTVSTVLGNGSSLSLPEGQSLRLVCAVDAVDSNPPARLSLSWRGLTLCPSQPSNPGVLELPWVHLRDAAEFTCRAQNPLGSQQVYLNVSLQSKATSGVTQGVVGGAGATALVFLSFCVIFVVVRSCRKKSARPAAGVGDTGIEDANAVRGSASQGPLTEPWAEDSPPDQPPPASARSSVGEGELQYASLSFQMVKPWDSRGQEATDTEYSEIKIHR
Protein translocase subunit SecA (Escherichia coli (strain K12)), sequence (P10408 whole entry): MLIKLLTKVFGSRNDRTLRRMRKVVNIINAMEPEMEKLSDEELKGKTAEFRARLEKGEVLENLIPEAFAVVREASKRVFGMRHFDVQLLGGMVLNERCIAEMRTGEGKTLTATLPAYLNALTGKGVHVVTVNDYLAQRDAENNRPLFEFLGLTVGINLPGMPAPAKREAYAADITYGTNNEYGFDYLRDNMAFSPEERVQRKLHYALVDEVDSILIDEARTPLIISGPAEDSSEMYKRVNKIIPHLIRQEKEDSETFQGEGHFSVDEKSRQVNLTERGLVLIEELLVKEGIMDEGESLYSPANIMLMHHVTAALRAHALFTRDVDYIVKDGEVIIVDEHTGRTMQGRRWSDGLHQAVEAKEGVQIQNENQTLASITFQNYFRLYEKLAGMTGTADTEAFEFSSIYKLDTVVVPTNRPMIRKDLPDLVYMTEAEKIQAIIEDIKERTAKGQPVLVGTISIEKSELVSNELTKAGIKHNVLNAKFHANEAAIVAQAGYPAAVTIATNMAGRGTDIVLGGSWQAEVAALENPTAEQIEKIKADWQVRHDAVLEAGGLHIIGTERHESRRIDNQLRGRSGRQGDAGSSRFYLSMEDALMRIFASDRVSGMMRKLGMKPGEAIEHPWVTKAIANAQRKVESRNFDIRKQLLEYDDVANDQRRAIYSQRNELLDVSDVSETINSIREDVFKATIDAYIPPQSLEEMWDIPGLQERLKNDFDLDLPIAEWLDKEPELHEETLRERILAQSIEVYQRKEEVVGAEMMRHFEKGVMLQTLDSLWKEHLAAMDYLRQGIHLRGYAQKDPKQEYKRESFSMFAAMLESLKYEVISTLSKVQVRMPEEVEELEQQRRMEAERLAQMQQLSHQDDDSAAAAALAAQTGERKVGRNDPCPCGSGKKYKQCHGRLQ

Row | Compound | Percent Effect [1] | Percent Effect [2] | Percent Effect [3] | Percent Effect [4] | Percent Effect [5] | Percent Effect [6] | Percent Effect [7] | Percent Effect [8] | Percent Effect [9] | Percent Effect [10] | Percent Effect [11]
1 | Cc1cc(C)nc(Nc2cc(C3CCCN(C)C3)nc(C)n2)n1 (configuration not stated) | -3.56% | 9.46% | -3.72% | 6.27% | 1.19% | -1.62% | 9.2% | 1.68% | 4.3% | 11.7% | -18.4%
2 | N#CCCN(CCC#N)C(=O)CN1CCCC1Cc1cccc(F)c1 (configuration not stated) | -3.46% | 0% | -6.01% | -7.53% | 3.32% | 1.25% | 24.6% | -17.1% | 7.92% | 8.54% | 0.083%
3 | CC(=O)N1CCCC1c1ccc(C(=O)N2CCOCC2)s1 (configuration not stated) | -6.72% | -2.7% | 2.48% | -7.62% | -4.2% | -2.23% | -0.601% | 26.2% | -2.15% | -3.7% | 4.51%
4 | Cc1ccc(N(C)C2CCN(C(=O)c3ccsc3)CC2)nn1 | -3.77% | 5.2% | 5.3% | 11.4% | 5.62% | -7.47% | 10.6% | 1.47% | 5.83% | 19.5% | -7.83%
5 | Cc1cccc(CN2CCc3c(nc(N4CCC(C)CC4)[nH]c3=O)C2)n1 | -4.27% | 4.05% | 14.3% | 2.26% | 4.15% | -0.696% | 5.3% | -12.8% | 8.6% | 14.3% | -8.43%
6 | Cc1ccc([C@@H]2CN(S(=O)(=O)N(C)C)C[C@H]2N(C)C)cc1 | -5.32% | 13.5% | -7.05% | 37% | 3.42% | 45.9% | 8.84% | -3.64% | 4.3% | 11.1% | -14.3%
7 | O=C(c1ccc(-n2cccn2)nc1)N1CCC(Nc2cccnn2)CC1 | -8.1% | 10.4% | 4.61% | 12.7% | 1.47% | 0.632% | 12.8% | 5.75% | 6.67% | 9.41% | -8.74%
8 | Cc1cccc(C2(NC(=O)CCN3C(=O)CCC3=O)CCCC2)c1 | -5.83% | 12.7% | -1.51% | 8.26% | 0.85% | -2.28% | 4.83% | 0.0333% | 5.42% | 11.4% | -4.64%
9 | CC(=O)N1CCN(C(=O)c2cc(-n3cnnn3)ccc2Cl)CC1 | -7.31% | 2.63% | -6.84% | 0.287% | -2.63% | -4.73% | 6.04% | 9.34% | -2.13% | -2.6% | 0.334%
10 | CC(C)C(=O)NCC(=O)N(C)C1CCCN(CCc2ccccc2)C1 (configuration not stated) | -2.17% | 10.8% | 0.942% | 15.5% | 4.25% | -0.952% | 11.9% | -0.751% | 3.7% | 4.88% | -5.28%
11 | CSc1ccccc1CN1CCCn2nc(CNC(=O)N(C)C)cc2C1 | -2.86% | 8.22% | -6.48% | 20.7% | 3.13% | 4.09% | 6.92% | 9.78% | 4.3% | 12.5% | 97.4%
12 | COCCOCc1cccc(NC(=O)N2CCCC2c2ccncc2)c1 (configuration not stated) | -2.97% | 13% | -3.58% | 1.28% | -4.02% | 1.9% | 5.09% | 16.9% | 6.67% | 7.06% | -20.8%
13 | CCCS(=O)(=O)N1CCC2(CC1)CN(c1ccccn1)CCO2 | -4.44% | 4% | -4.84% | -5.06% | -11% | -11.8% | 11.8% | -5.14% | 0% | -2.56% | -7.42%
14 | Cn1cc(CNCCOc2ccc(F)c(F)c2)c(-c2cccnc2)n1 | -6.54% | 5.41% | -6.5% | 20.6% | 1.47% | 0.744% | 5.41% | 7.57% | 4.3% | 8.64% | -3.29%
15 | Cc1nc(CNC(=O)NCCc2ccc(N(C)C)cc2)cs1 | -4.53% | 10.8% | 6.12% | 13.5% | 1.23% | -5.61% | -1.98% | -15.3% | 9.36% | 18.5% | -10.4%
16 | CCc1cc(N2CCSCC2)n2nc(C)c(C)c2n1 | -2.37% | 5.33% | 2.1% | 4.26% | -4.97% | 1.04% | 26.7% | 15.8% | -2.73% | 6.17% | -6.13%
17 | NS(=O)(=O)CCNC(=O)c1ccc(-c2ccc(F)cc2)cc1F | -4.5% | 5.2% | 1.86% | 3.08% | -1.08% | 8.28% | 24.5% | 19.2% | -10.8% | 1.24% | -1.11%
18 | COc1cccc2c1ccn2CCNC(=O)C(C)C | -1.68% | 20% | 0.539% | 3.44% | 0.393% | -1.94% | 18.5% | 26.9% | 7.41% | 12.8% | -3.78%
19 | O=C1CC(c2ccc(C(=O)O)cc2)c2ncn(-c3cccc(F)c3)c2N1 (configuration not stated) | -3.41% | 9.33% | -61.2% | -4.05% | -4.13% | 7.57% | 13.3% | -9.89% | 10.6% | 15.4% | -7.23%
20 | Cc1noc(CN2CCOC(CN(C)C)C2)n1 (configuration not stated) | -2.18% | 24.3% | 0.532% | -4.95% | 5.11% | 2.77% | 11.3% | 22.3% | 5.94% | 18.3% | -7.83%
21 | CC(=O)N1CCOCC2(CCN(Cc3ccc(C)s3)CC2)C1 | -3.46% | 10.7% | -5.5% | -0.245% | 6.37% | -51.8% | 2.91% | -1.39% | 4.17% | 5% | -7.22%
22 | CCn1cc(NC(=O)NCC(c2cccc(F)c2)N(C)C)cn1 (configuration not stated) | 0.401% | 13.2% | 0.674% | 6.49% | -0.752% | 0.383% | 4.68% | -12.5% | 11.3% | 21.9% | -5.78%
